In all, about 110,000 compounds went through this assay and about 190 (0.17%) were called active. This is one part of a sample in which actives are shown more often than they occur. Entries with a potency or affinity are not part of this list. A number with no mark means an inactive call. No stated cut-off is given here; in the data, active means inhibition above about 50%; inactive means the rest.
molecular target: Dual specificity protein phosphatase 6 (Rattus norvegicus) (UniProt Q64346); assay: MKP-3 phosphatase inhibitors, primary screen, biochemical, rat enzyme, in vitro (AID 425); conditions: recombinant MKP-3 phosphatase activity, fluorescence; at 20 µM; stronger effect = higher value;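 further: plate controls were vehicle for no effect and reference inhibitor for full effect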
Sequence (Q64346 whole entry, looked up): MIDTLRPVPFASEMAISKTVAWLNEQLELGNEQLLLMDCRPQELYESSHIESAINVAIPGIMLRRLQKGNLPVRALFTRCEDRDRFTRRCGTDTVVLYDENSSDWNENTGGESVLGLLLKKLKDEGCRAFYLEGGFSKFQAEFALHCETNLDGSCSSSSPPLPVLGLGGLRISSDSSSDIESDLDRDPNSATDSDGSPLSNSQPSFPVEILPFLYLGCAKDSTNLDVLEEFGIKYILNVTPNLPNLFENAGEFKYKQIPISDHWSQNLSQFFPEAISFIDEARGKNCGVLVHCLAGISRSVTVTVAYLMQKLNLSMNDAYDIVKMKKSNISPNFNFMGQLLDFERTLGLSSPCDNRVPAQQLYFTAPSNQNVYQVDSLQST

Row | Compound | inhibition
1 | O=C1/C(=C\c2cc3c(cc2[N+](=O)[O-])OCO3)SC(=S)N1c1ccccc1 | 5.2%
2 | CC(C)=C1C2CCC1C(C(=O)NCCC1=CCCCC1)C2C(=O)O (stereo not given) | 1.3%
3 | COc1ccc(/C=C2\SC(=O)N(CC(=O)Nc3nccs3)C2=O)cc1OC | 0%
4 | Cc1ccc(-c2nc(CS(=O)CC(=O)NCCC(C)C)c(C)o2)cc1 (stereo not given) | -10.1%
5 | FC(F)(F)c1ccc2nnc(-c3cccc(Cl)c3Cl)n2c1 | 5.1%
6 | CN(C)S(=O)(=O)c1cc(C(=O)NCC2CCCO2)c(Cl)cc1Cl (stereo not given) | -1.6%
7 | O=C(NC(Nc1ccc([N+](=O)[O-])cc1)C(Cl)(Cl)Cl)c1cccc(I)c1 (stereo not given) | 1.1%
8 | Cc1ccc(-c2nnc(NC(=O)Nc3ccc(Cl)c(Cl)c3)s2)cc1 | -1.5%
9 | CC(C)(C)NC(=O)C(=O)N/N=C/c1ccc(Cl)cc1 | -3.9%
10 | O=c1c2ccccc2nc(-c2ccco2)n1-c1cccc2ccccc12 | 2.8%
11 | CC(C)CCNC(=O)Cn1cc2c(n1)CCCCC2 | -5.2%
12 | Cc1cc(N2C(=O)NC(=O)/C(=C\c3ccco3)C2=O)ccc1Br | 42.1%
13 | CCc1nn(CC(=O)NCCCN(CC)Cc2ccccc2)c(=O)c2cc3sccc3n12 | 2%
14 | Cc1cccc(Nc2nc3c(s2)CCCC3)c1 | 95.3% (active)
15 | Cc1ccc(C)n1-c1ccccc1C(=O)O | 72.7% (active)
16 | CC(C)(C)c1cnnn1-c1ccc(NC(=O)c2ccc3c(c2)OCO3)cc1 | -6.9%
17 | COc1cccc(/C=N/n2c(SC)nnc2-c2ccccc2)c1O | -6.8%
18 | Cc1ccc(S(=O)(=O)NCC(=O)N(CCc2ccccc2)CC(=O)NCc2ccco2)cc1 | -4.7%
19 | O=c1c2ccc(Br)c3cccc(c32)c2nc3ccc4c5c(ccc(c35)n12)CC4 | 0.3%
20 | CC1CC(=O)c2cnc(NCC3CCCO3)nc2C1 (stereo not given) | -7.6%
21 | CN1CCN(/N=C/c2ccc([N+](=O)[O-])s2)CC1 | 2.9%
22 | Cc1ccc(-n2nc(-c3ccccc3)c3c2C(=O)C=CC3=O)cc1 | 38.9%
23 | CCOc1cccc(/C=N\NC(=O)Cc2cccn2C)c1O | 2.2%
24 | O=C1NC(=O)/C(=C/c2ccc(-c3ccc(O)c(C(=O)O)c3)o2)S1 | 105% (active)
25 | O=C(O)C1Nc2c(C(=O)N3CCCC3)cccc2C2C=CCC12 (stereo not given) | 5%
